PubChem BioAssay (NCI)
The panel holds about 83,000 compounds, 20% with a hit somewhere; the sample as a whole holds those more often.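 Testing used 96-well plates and a 48-hour single-concentration exposure. Example: -40 means 40% of the starting cells died.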 The source made the active and inactive calls. Rule for the calls: active = growth percent below 10; inactive = the rest.

How the values were obtained:
Assay in all cases: NCI-60 one-dose screen, 48 h (100 = growth as untreated, 0 = no growth, -100 = all killed)
Settings in all cases: 10 µM unless noted
[1] = system: T-47D breast
[2] = system: BT-549 breast
[3] = system: MDA-MB-435 melanoma
[4] = system: SW-620 colon
[5] = system: MCF7 breast
[6] = system: HCT-116 colon
[7] = system: HCC-2998 colon
[8] = system: KM12 colon

Measured: growth

O=C(O)/C(Br)=C/c1c[nH]c2ccc(Br)cc12
inactive: [1] 184% | [2] 121% | [3] 117% | [4] 110% | [5] 137% | [6] 98.2% | [7] 94.2% | [8] 103%

COc1ccc(C(=O)CN2C(=O)NC(c3ccccc3)(c3ccccc3)C2=O)cc1
inactive: [1] 95.2% | [2] 105% | [3] 104% | [4] 96.8% | [5] 102% | [6] 106% | [7] 106% | [8] 109%

COc1cc(CNC(=O)CCCC/C=C/C(C)C)ccc1OCc1nnc(Nc2ccccc2F)o1
inactive: [1] 65% | [2] 76.9% | [3] 100% | [4] 98.9% | [5] 66.9% | [6] 53.5% | [7] 90.8% | [8] 78.8%

C=CCNCCC#N
inactive: [1] 96.3% | [2] 105% | [3] 109% | [4] 110% | [5] 99.5% | [6] 100% | [7] 116% | [8] 115%

CCCCCCCCCCCCc1ccc([N+](CC)(CC)CC)cc1
inactive: [1] 18.6% | [2] 30.2% | [3] 13.9% | [4] 58.8% | [5] 27.9% | [6] 41.8% | [7] 36.7% | [8] 25.6%

COc1cc2c(c3c1c(=O)c1cccc(F)c1n3C)C=CC(C)(C)O2
inactive: [1] 89.2% | [2] 100% | [3] 94.9% | [4] 113% | [5] 44.6% | [6] 92.8% | [7] 101% | [8] 76.6%

O=C(/C=C1\C(=O)N(Cc2ccccc2)c2ccccc21)c1ccc(OCCN2CCCCC2)cc1
active: [1] -56.3% | [4] -45.7% | [5] 3.98% | [6] -3.84%
inactive: [2] 80.4% | [3] 96.1% | [7] 93.8% | [8] 80.6%

CCCCCCCCCC(C)NC(=O)CCl (centres undefined)
inactive: [1] 82.6% | [2] 88.8% | [3] 96.3% | [4] 103% | [5] 86.2% | [6] 95.7% | [7] 103% | [8] 101%

CCCCCCNC(=O)Oc1ccc(/C(=C(/C)Cc2ccc(OC)cc2)c2ccc(OCCN(C)C)cc2)cc1
inactive: [1] 25.8% | [2] 88.1% | [3] 67.8% | [4] 35.4% | [5] 20.4% | [6] 26.7% | [7] 52.4% | [8] 56.3%

S=C(N/N=C/c1cc(Cl)cc(Cl)c1)NC12CC3CC(CC(C3)C1)C2
inactive: [2] 98% | [3] 78.4% | [4] 73.8% | [5] 82.5% | [6] 69.4% | [7] 115% | [8] 105%
active: [1] -8.35%

CCC(CCCN1C(=O)c2ccccc2C1=O)Nc1cc(OC)cc2c(C)ccnc12 (centres undefined)
inactive: [1] 85.9% | [2] 78.7% | [3] 99.2% | [4] 85.6% | [5] 91.5% | [6] 98% | [7] 69% | [8] 102%

COc1cc2ncnc(-n3ncc4cc(NC(=O)Nc5ccc(Cl)c(C)c5)ccc43)c2cc1OC
inactive: [1] 72% | [2] 89.7% | [3] 93.8% | [4] 120% | [5] 72.7% | [6] 81.5% | [7] 100% | [8] 25.8%

COc1ccc(CNCCCN2C(=O)c3ccc4c5c(ccc(c35)C2=O)C(=O)N(CCCNCc2ccc(OC)c(OC)c2OC)C4=O)c(OC)c1OC
active: [1] -40.1% | [2] -90.5% | [3] -87.5% | [4] -94.6% | [5] -85% | [6] -71.2% | [7] -92.8% | [8] -89.9%

Br/C(=N\Nc1nn[nH]n1)c1ccccc1
inactive: [1] 101% | [2] 99% | [3] 111% | [4] 102% | [5] 95.3% | [6] 104% | [7] 118% | [8] 114%

CSc1nc(N)n2nccc2n1
inactive: [1] 102% | [2] 99.6% | [3] 98.3% | [4] 97.9% | [5] 96% | [6] 99.2% | [7] 100% | [8] 114%

COc1cc(CCNc2cnc3cc(N)cc(N)c3n2)cc(OC)c1
inactive: [1] 140% | [2] 113% | [3] 115% | [4] 111% | [5] 96.9% | [6] 103% | [7] 139% | [8] 106%

COc1cccc(Cn2cc3c(c2)-c2oncc2CC3)c1
inactive: [1] 65.2% | [2] 66% | [4] 26.4% | [5] 18.4%
active: [3] -47% | [6] 8.74% | [7] -32.4% | [8] 5.03%

CCCCCCCCCC[N+](C)(C)N
inactive: [1] 96.7% | [2] 84.2% | [3] 91.9% | [4] 102% | [5] 98% | [6] 95.5% | [7] 98.5% | [8] 99.8%

C[C@]12CC[C@H]3[C@@H](CC[C@H]4C[C@@H](O)CC[C@@]43C)[C@@H]1CC(=O)C2
inactive: [1] 106% | [2] 103% | [3] 116% | [4] 103% | [5] 124% | [6] 99.3% | [7] 101% | [8] 108%

N=C(N)N=Nc1ccc(NN=C(N)N)c2ccccc12
inactive: [1] 86.3% | [2] 81.1% | [3] 115% | [4] 103% | [5] 97.4% | [6] 88.8% | [7] 106% | [8] 109%

CCOC(=O)C1CCCN1C(=O)C1(NC(C)=O)CCCC1 (centres undefined)
inactive: [1] 100% | [2] 95.5% | [3] 103% | [4] 99.6% | [5] 99.3% | [6] 96.4% | [7] 108% | [8] 91.2%

COc1ccc(-c2nc(N)n(C(=S)Nc3ccccc3)n2)cc1
inactive: [1] 84.8% | [2] 102% | [3] 107% | [4] 99% | [5] 89.1% | [6] 98.3% | [7] 107% | [8] 95.5%

N=c1c2c(=O)n3c(nc2nc2sc4ccc(Cl)cc4n12)-c1ccccc1Sc1ccccc1-3
inactive: [4] 26.1% | [8] 22.6%
active: [1] 1.99% | [2] 1.57% | [3] 0.844% | [5] 6.98% | [6] 7.35% | [7] 6.95%

CC1C(=O)CCCC1=O
inactive: [1] 96.1% | [2] 104% | [3] 105% | [4] 113% | [5] 95.8% | [6] 113% | [7] 109% | [8] 113%

Nc1nc2c(c3cnccc13)C(c1ccc(Cl)c(Cl)c1)Cc1cnccc1-2 (centres undefined)
active: [2] -39.1% | [3] -53% | [4] 3.85% | [5] 0.513% | [6] -37.8% | [7] -75.7% | [8] -34.8%
inactive: [1] 16.9%

O=C1/C(=C\c2cn(-c3nc(N4CCOCC4)nc(N4CCOCC4)n3)c3ccccc23)c2ccccc2N1c1c(Cl)cccc1Cl
inactive: [1] 45.5% | [2] 39.1% | [3] 83.5% | [4] 84.5% | [5] 50.6% | [6] 71.6% | [7] 75.5% | [8] 88.5%

COc1cc2c(/C=C3\C(=O)Nc4ccc(Br)cc43)c(Cl)n(C)c2cc1C
inactive: [1] 64.4% | [2] 35.1% | [4] 31.9% | [5] 23.9%
active: [3] 7.32% | [6] 5.1% | [7] -39.4% | [8] -21.5%

CCCNC(=O)Oc1ccc(/C(=C(/CC)Cc2ccccc2)c2ccc(OCCN(CC)CC)cc2)cc1
inactive: [1] 34.1% | [2] 97.4% | [3] 87.8% | [4] 70.9% | [5] 26.3% | [6] 49.1% | [7] 50% | [8] 69.2%

CCOC(=O)c1c(C)oc2ncnc(Nc3ccc(C(=O)NCCc4ccccc4)cc3)c12
inactive: [1] 65.1% | [2] 67.3% | [3] 87.5% | [4] 105% | [5] 78.6% | [6] 64.8% | [7] 91.5% | [8] 89%

CC(=O)N(N=O)c1ccc([N+](=O)[O-])cc1Cl
inactive: [1] 29.2% | [2] 71.7% | [3] 66.7% | [4] 71.6% | [5] 52.2% | [6] 44.9% | [7] 76.6% | [8] 69%

CCCNC(=O)Oc1ccc(/C(=C(/C)Cc2ccc(OC)cc2)c2ccc(OCCN3CCCC3)cc2)cc1
inactive: [1] 37% | [2] 82.7% | [3] 65.8% | [4] 77.7% | [5] 25.3% | [6] 48.8% | [7] 62.5% | [8] 78.7%

COc1ccc(Cn2cc3c(c2)-c2oncc2CC3)cc1OC
inactive: [1] 47.5% | [2] 59.4% | [4] 21.9%
active: [3] -46.2% | [5] 7.49% | [6] 4.37% | [7] -37.5% | [8] 5.46%

FC(F)(F)c1cccc(-c2[nH]ncc2-c2nnnn2-c2ccccc2)c1
active: [3] -7.25%
inactive: [1] 44.9% | [2] 42.8% | [4] 16.5% | [5] 24.1% | [6] 20.7% | [7] 31.1% | [8] 23.9%
